In PubChem BioAssay AID588591 (National Center for Advancing Translational Sciences (NCATS), 2011):
In all, about 390,000 compounds went through this assay and about 4,700 (1.2%) were called active. About 4% were inconclusive and are not listed. Calls follow the shape of the dose curve; as a rule, active = well fitted inhibition curve with a large enough effect; inconclusive = small, poorly fitted or top-dose-only effect, or another doubt; inactive = no such curve, though single readings can be large or run the other way. The list comes from a sample in which actives are over-represented; it also holds similar structures and randomly drawn compounds.

Target: DNA polymerase eta (Homo sapiens) (UniProt Q9Y253)
Assay: qHTS for Inhibitors of Polymerase Eta
Details: recombinant Pol eta, fluorescent DNA replication assay; series mostly up to 114 µM; activity change, negative = inhibition: at the top concentration
Excerpt: The Y-family of DNA polymerases, such as Pol eta, are specifically involved in DNA repair. Pol eta copies undamaged DNA with a lower fidelity than other DNA-directed polymerases. However, it accurately replicates UV-damaged DNA; when thymine dimers are present, this polymerase inserts the complementary nucleotides in the newly synthesized DNA, thereby bypassing the lesion and suppressing the mutagenic effect of UV-induced DNA damage. […] Thus, while pol eta's (and most likely iota's) normal function is to protect humans against the deleterious consequences of DNA damage, under certain conditions they can have deleterious effects on human health. As a consequence, we propose to utilize a high throughput replication assay to identify small molecule inhibitors of pol eta. In a collaboration between the National Institute of Child Health & Human Development (NICHD) and NIH Chemical Genomics Center, a high-throughput, fluorescent screen was developed to screen the NIH Molecular Libraries Small Molecule Repository (MLSMR). This screen is used to identify inhibitors of pol eta. NIH Chemical Genomics Center [NCGC] NIH Molecular Libraries Probe Centers Network [MLPCN] MLPCN Grant: MH090825 Assay Submitter (PI): Roger Woodgate, NICHD)
Three microliters of reagents (buffer in column 3 and 4 as negative control and 10 nM Pol eta in columns 1, 2, and 5-48) were dispensed into a 1,536-well black solid-bottomed plate. Compounds (23 nL) were transferred via Kalypsys pin tool equipped with 1536-pin array. The plates were then incubated for 15 min at room temperature, and 1 µL substrate (50 nM final concentration) was added to start the reaction and kinetically read twice at 0 min and 10 min on the Viewlux reader
% is scaled to controls: 0 for no effect and ±100 for the full control effect; potency is read from the fitted curve at half-maximal effect.

Chain of DNA polymerase eta (Homo sapiens) (Q9Y253 whole entry, looked up): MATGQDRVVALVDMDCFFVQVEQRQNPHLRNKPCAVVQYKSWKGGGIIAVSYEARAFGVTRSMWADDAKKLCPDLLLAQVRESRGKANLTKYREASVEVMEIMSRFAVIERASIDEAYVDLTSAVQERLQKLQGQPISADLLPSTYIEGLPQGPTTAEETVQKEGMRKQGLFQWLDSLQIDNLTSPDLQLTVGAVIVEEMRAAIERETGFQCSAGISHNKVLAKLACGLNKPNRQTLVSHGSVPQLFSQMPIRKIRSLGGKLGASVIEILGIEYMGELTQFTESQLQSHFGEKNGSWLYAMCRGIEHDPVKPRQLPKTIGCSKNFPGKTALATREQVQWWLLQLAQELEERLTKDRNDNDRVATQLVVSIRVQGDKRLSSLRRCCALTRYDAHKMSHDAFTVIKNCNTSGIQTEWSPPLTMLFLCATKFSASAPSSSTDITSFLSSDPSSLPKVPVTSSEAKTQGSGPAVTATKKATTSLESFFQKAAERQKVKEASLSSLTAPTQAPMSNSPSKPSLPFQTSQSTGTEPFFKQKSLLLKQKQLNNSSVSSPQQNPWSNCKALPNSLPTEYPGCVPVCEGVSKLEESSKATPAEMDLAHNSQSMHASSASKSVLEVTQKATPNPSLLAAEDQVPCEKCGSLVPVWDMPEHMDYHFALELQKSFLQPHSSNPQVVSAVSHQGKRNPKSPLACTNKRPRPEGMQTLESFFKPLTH

Activity change, negative = inhibition, inactive:
N#Cc1ccc(-c2cccs2)nc1SCc1ccc(Br)cc1 -21.6%, CCCCN(C)c1nnc(NC(=O)Nc2ccc(Br)c(C)c2)s1 -6.03%, Cc1ccc(C)c(NS(=O)(=O)c2ccc(OCC(=O)NCc3cccnc3)cc2)c1 -6%, COc1cccc(NC(=O)CN(C)C(=O)c2cc(Cl)nc3ccccc23)c1 -1.6%, CCc1cccc(NC(=O)CSc2nccn2C)c1 -13.5%, COc1ccc(OC)c(NC(=O)N[C@H](Cc2ccccc2)C(=O)NN)c1 -1.79%, COc1ccc(-c2ccc(=O)n(CC(=O)Nc3ccc(Br)cc3F)n2)cc1 -16.5%, Fc1ccc(CSc2nc(NCc3ccccc3)c3ccccc3n2)cc1 -8.11%, Cc1nn(CC(=O)NCCc2ccccc2)c(=O)c2c1sc1ccccc12 7.02%, CCc1ccc2ncc3c(-c4ccc(C)cc4)nn(CC(=O)NCc4ccccc4)c3c2c1 -0.631%, CCC1(C)CC(=O)NC1=O (configuration not stated) -1.71% [at 57.1 µM], Cc1ccc2c(=O)c(C(=O)c3ccc(Cl)cc3)cn(CC(=O)NC3CCCCC3)c2n1 -3.19%, COc1ccc(NC(=O)CSc2nc(NS(=O)(=O)c3ccc(C)cc3)cc(=O)[nH]2)cc1 -14.8%, COc1ccc(NC(=O)CN2CCCN(Cc3ccccc3)S2(=O)=O)cc1 2.95%, Cc1noc(C)c1NC(=O)Nc1cccc2c1O[C@H](CN(C)C(=O)Nc1ccccc1)[C@@H](C)CN([C@H](C)CO)C2=O -18.9%, CCOC(=O)CSC1=Nc2ccccc2C2=NC(CCC(=O)NCc3ccc(F)cc3)C(=O)N12 (configuration not stated) 3.45%, O=C(O)c1c(CNCc2cccc(F)c2)c2ccccc2n1Cc1ccccc1 -0.34%, CCc1ccccc1NC(=O)c1sc2nc3c(cc2c1N)CN(Cc1ccccc1)CC3 -11.4%, Clc1ccc(CSc2nncn3c2cc2occc23)cc1 -28.9%, O=C(c1ccc(CS(=O)Cc2ccccc2Cl)o1)N1CCN(c2ccccc2)CC1 (configuration not stated) -11%, COc1ccc(S(=O)(=O)c2c(Nc3ccc(C)cc3)sc(C(=O)c3ccc(C)cc3)c2N)cc1 -1.29%, CN(CCOc1ccccc1)Cc1nc2cc(Cl)ccc2c(=O)[nH]1 -11.3%, CCCCN(CC)CCCNC(=O)Cn1ncc2c([nH]c3ccc(C)cc32)c1=O -18.6%, O=C(CC1C(=O)N(c2ccccc2)C(=O)N1CCc1cccs1)Nc1ccc(F)cc1 (configuration not stated) -19.1%, CC(=O)c1cc(-c2ccccc2)[nH]c1N1CCCC1 -10.9%, CCOc1ccc(N(CC)S(=O)(=O)N2CCCC(C(=O)Nc3ccc(C(C)=O)cc3)C2)cc1 (configuration not stated) -23.1%, COc1cc(C)ccc1OCCSc1nc2ccc(NC(=O)c3ccc(C)cc3)cc2s1 -10.2%, CCOC(=O)N1CCc2c(sc3c2c(=O)n(Cc2ccccc2)c(=O)n3CC(=O)Nc2cccc(C)c2)C1 -20.6%, Fc1ccc(C(Nc2ccc(Cl)c(C(F)(F)F)c2)c2nnc(-c3ccccc3)o2)cc1 (configuration not stated) -17.1%, CC(=O)Nc1ccc(C(=O)OCC(=O)Nc2ccc([N+](=O)[O-])cc2C(F)(F)F)cc1 -15%, CC(=O)c1ccc(NC(=O)COc2ccccc2-c2nc(-c3ccccc3)no2)cc1 -3.54%, CCS(=O)(=O)N1CCc2cc(C(=O)NCc3ccc(OC)cc3)ccc21 4.55%, Cc1cccc(C(=O)NC(=S)N2CCN(c3ccc([N+](=O)[O-])cc3)CC2)c1 -10.6%, CN1CCN(C(=O)c2cnn(-c3ccccc3)c2NC(=O)c2ccc([N+](=O)[O-])cc2)CC1 -15.4%, O=C(NCc1ccco1)c1cnn2c(C(F)(F)F)cc(-c3ccco3)nc12 -10.4%, Cc1ccc(-c2cc(C(F)(F)F)n3ncc(C(=O)N4CCCCC4c4cccnc4)c3n2)cc1 (configuration not stated) -12.8%, Cc1ccc2nc(-c3ccc(O)cc3)c(Nc3ccc4c(c3)OCO4)n2c1 -1.93%, CCOC(=O)C1CCC(CN(Cc2ccc(OC)cc2)S(=O)(=O)c2ccc(F)c(C(=O)Nc3cc(C)ccc3C)c2)CC1 (configuration not stated) 8.54%, COc1ccc(S(=O)(=O)NC(C)c2ccccc2)cc1C(=O)N1CCCCC1 (configuration not stated) -9.63%, COCCCNC(=O)c1c(NC(=O)c2cc(=O)c3cc(C)c(C)cc3o2)sc2c1CCCC2 8.47%, COc1cccc(NC(=O)CSc2cc(=O)n(C)c3ccc(Cl)cc23)c1 -11.1%, CCOc1ccccc1CNC(=O)C1CCCN(S(=O)(=O)c2ccc3c(ccn3C)c2)C1 (configuration not stated) -23.1%, COc1ccc(NC(=O)CCCc2nnc3n(CCC(C)C)c(=O)c4sccc4n23)c(OC)c1 -2.66%, CC(C)(C)C1CCc2c(sc(NC(=O)c3ccccc3F)c2C(=O)N2CCCCC2)C1 (configuration not stated) -20%, Cc1cc(C(C)(C)C)cc(S(=O)(=O)Nc2ccc(C(=O)O)cc2)c1C -15%, CCCOc1ccc(C2c3c(-c4ccccc4O)n[nH]c3C(=O)N2Cc2cccnc2)cc1 (configuration not stated) -12.1%, C=CC1(C)CC(=O)C2(O)C(C)(O1)C(OC(C)=O)C(O)C1C(C)(C)CCC(O)C12C (configuration not stated) -5.73% [at 57.1 µM], COc1ccc(CCNC(=O)CSc2nc(-c3ccc(OC)c(OC)c3)ccc2C#N)cc1 -16.6%, COc1cccc(C(c2c(O)cc(C)n(Cc3ccco3)c2=O)N2CCN(c3ccccc3)CC2)c1 (configuration not stated) -18.2%, COCCSc1nnc(NC(=O)c2cc(OC)c(OC)cc2[N+](=O)[O-])s1 1.04%, Cc1ccc(S(=O)(=O)/N=S(\C)C(C)C)cc1 (configuration not stated) -17.2%, COC(=O)c1ccccc1NC(=O)c1cc(-c2ccccc2O)no1 -4.75%, CCCOc1cccc(C(=O)Nc2cccc(NC(=O)c3ccc(C(C)(C)C)cc3)c2)c1 -20.1%, CCOc1ccccc1NC(=O)c1ccc2c(c1)CCN2S(=O)(=O)c1ccc(C)cc1 -20.4%, Cc1ccc(-c2cc(-c3coc4ccccc4c3=O)c3c(n2)-c2cc(Cl)ccc2OC3)cc1 -2.19%, COc1ccc(N(CC(=O)NCCc2ccc(Cl)cc2)S(=O)(=O)c2c(C)nn(C)c2C)cc1 -14%, COC(=O)c1ccccc1NS(=O)(=O)c1ccc2c(c1)CCCN2C(C)=O -2.99%, CC(=O)c1nn(-c2ccc(OC(F)(F)F)cc2)nc1Nc1ccccc1 -12.7%, Cc1cc(C(=O)CC#N)c(C)n1-c1c(C)n(C)n(-c2ccccc2)c1=O -11.8%, COc1ccc(-c2nn(CC(=O)NC3CCCC3)c3c2cnc2ccc(F)cc23)cc1 -14.2%, CCCc1nn2c(=O)cc(COC(=O)c3ccc(NC(=O)C(C)Oc4ccccc4)cc3)nc2s1 (configuration not stated) -0.486%, Cc1ccc(C)c(N2CCN(C(=O)Cn3ncc4c(=O)oc5ccc(C)cc5c43)CC2)c1 -18.5%, CCN1C(=O)c2ccccc2Sc2ccc(NC(=O)Cc3ccc(OC)cc3)cc21 -4.89%, Cc1oc2ccc(O)c(CN3CCCCC3)c2c1C(=O)Nc1cccc(C(F)(F)F)c1 -20.5%, COc1ccc(-c2nn(CC(=O)Nc3ccccc3F)c3c2cnc2ccc(F)cc23)cc1 -15.8%, O=C(Nc1ccc2nc(SCC(=O)N3CCCc4ccccc43)sc2c1)c1ccc(F)cc1 1.28%, O=C(CSc1ncc(S(=O)(=O)c2ccc(Br)cc2)c(=O)[nH]1)Nc1ccc2c(c1)OCCO2 -18.1%, COCCCNc1nc2c(-c3cccc(C(F)(F)F)c3)nnn2c2ccccc12 -9.1%, COc1ccc(C(=O)Nc2onc3c2CCCC3)cc1 -17.3%, CCOC(=O)c1ccc(CSc2nnc3cc(C)c4ccccc4n23)cc1 -15%, CC(C)C[C@H](NC(=O)[C@H](O)[C@H](N)Cc1ccccc1)C(=O)O -3.39% [at 57.1 µM], CC(=O)c1ccc(NC(=O)c2nc(-c3ccc(C)cc3)n3c2CCCCC3)cc1 -12.9%, COc1ccc(/C=C/c2noc(-c3ccccc3O)n2)cc1OC -0.332%, O=C(CCc1nc(CN2CCN(S(=O)(=O)c3ccc(Cl)cc3)CC2)no1)N1CCCCC1 -14.5%, CCCc1cc(-c2n[nH]c(=S)n2CC)c2ccccc2n1 -3.34%, Cc1ccc(N2CC(NC(=O)Cc3cccs3)CC2=O)cc1 (configuration not stated) -13.2%, O=C(Nc1cc(Cl)cc(Cl)c1)c1ccc2c(c1)N(Cc1cccc(Cl)c1)C(=O)c1ccccc1S2=O (configuration not stated) -22.9%, CCc1cccc(NC(=O)c2cnc(N3CCOCC3)c3ccccc23)c1 -24.7%

Potency, active:
Cc1cc(C)c2nc(-c3ccco3)cc(C(=O)O)c2c1 22.4 µM, N#Cc1c(N2CCCCC2)nc(N)c2c(N)nc(SCC(=O)O)cc12 22.4 µM, O=C(COc1ccc(/C=N/NC(=O)c2ccc(O)cc2)cc1)Nc1ccc([N+](=O)[O-])cc1 4.47 µM, COc1ccc(Cc2nnc(NC(=O)Cc3cccs3)s2)cc1 1 µM, O=C(Nc1ccc(S(=O)(=O)Nc2nccs2)cc1)c1cc(-c2ccncc2)nc2ccccc12 12.6 µM, CCOCCc1c(O)nc(SCC(=O)NCc2ccco2)[nH]c1=O 15.8 µM, O=C(O)c1ccc(NN=CC2=C(N3CCOCC3)/C(=C/c3ccccc3)CC2)cc1 39.8 µM, COc1ccccc1-n1c(-c2cc(-c3ccco3)[nH]n2)n[nH]c1=S 50.1 µM, Cc1ccsc1C(=O)NCCc1ccco1 22.4 µM, C#CCOCCOCCOCCNc1nc(N2CCN(C(=O)CCCCCCCCCCNC(=O)[C@H]([C@@H](C)CC)n3cc(CCCCN=C(N)N)nn3)CC2)nc(N2CCN(C(=O)CCCCCCCCCCNC(=O)[C@H](CO)n3cc(CCCSC)nn3)CC2)n1 50.1 µM, COc1ccc(Cl)cc1NC(=O)CCS(=O)(=O)c1ccc(Br)cc1 20 µM, Cc1ccccc1N1CC(C(=O)Nc2nnc(SCCC3OCCO3)s2)CC1=O (configuration not stated) 20 µM, Cc1ccc(N(Cc2cc(=O)[nH]c3ccccc23)C(=O)CCl)cc1 56.2 µM, O=C(O)c1ccc2c(c1)C(=O)N(c1ccc(/C=C/C(=O)c3ccccc3)cc1)C2=O 22.4 µM, ON=C1/C(=N\O)CC2(C/C1=N/O)OCCO2 56.2 µM, CCOC(CNC(=O)C1CCN(S(=O)(=O)c2ccc3nc4c(c(C(=O)O)c3c2)CC(C)CC4)CC1)OCC (configuration not stated) 31.6 µM, C#Cc1ccc([C@@H]2C=C(C(=O)O)O[C@H](OCCCCO)C2)cc1 20 µM, COc1ccc(S(=O)(=O)/N=C2\C=C(NS(=O)(=O)c3ccccc3)C(=O)c3ccccc32)cc1 22.4 µM, N#Cc1ccccc1CN1C(=O)S/C(=C/c2cccn2-c2cccc(C(=O)O)c2)C1=O 3.16 µM
